The source of these data is the OligoGym collection.
Further: reference of the scale not given here.

One assay has as its target ZNF599. As to the kind of experiment: pooled miR-30 sensor sort-seq; sequence = guide strand. To be noted: shRNA.
Turning to AATCTCTTGAGGATCTCTGTGC, the sensor-assay potency score (higher = more potent) is -0.218.
TATGGGTCCTCTTATGTCGGAT yielded a sensor-assay potency score (higher = more potent) of -0.578.
In turn, TTAGCTTTTCCTCATCTCTAGC yielded a sensor-assay potency score (higher = more potent) of -0.541.
Same read-out and setting: in the case of TTCCACATTCTCTACAAACATA it was -1.71; in that of TTGAGAGTCACACTCATGGAGA, -0.714; in that of TTGCACATTCTTTGCACTCCAA, -0.563.
The same measure, in the same setting: in the case of TTCTCTACAAACATAGGGCTTC it was 0.194; in that of TGAATCTTTAATATAATTCTTT, -0.316; in that of TTATTTTAAAATATGCTTGAGA, -0.0715.
Turning to TTGTGGAGTGACTCGTTCCTGT, the sensor-assay potency score (higher = more potent) is -0.347.
Same read-out and setting: in the case of TAAATGCATGTTAACCACCAGG it was -1.03.

The target of a further assay is ZNF609. The description is as above. To be noted: shRNA.
In the case of TATTGGATCCATCTCTGCCTGT, the sensor-assay potency score (higher = more potent) is -0.575.
The same measure, in the same setting: in the case of TATCGTGGGAGACTTGCTCTTG it was -0.437.
Same read-out and setting: in the case of TGAAACTGTAGATCTTGTCGGC it was 0.618.
Same read-out and setting: in the case of TTGACATCCTCAGAAGTGCTGC it was 0.188.
For TTTCTGTCCAGAACAGTGGGTT, the sensor-assay potency score (higher = more potent) was 0.109.
In the case of TTGACTTTCTTTAGCAGGCGAC, the sensor-assay potency score (higher = more potent) was -0.497.
Still for that read-out and setting: in the case of TTGCAGTCACTACTTGTGCTTT it was -0.589; in that of TCTTTTTCCATACACTTCCTTT, -0.591.
As to TTGGAGAATAGTAACTCTCAAA, the sensor-assay potency score (higher = more potent) was -1.39.
Same read-out and setting: in the case of TGATTTGACACTGTCTACCTTG it was 0.639; in that of TAAACATATGTCCACATCCGGG, -1.36.
On the same count and under the same terms, in the case of TTTGTGAGACAGATGCACCGTT it was 0.735.

The next assay addresses ZNF630. The description is as above. To be noted: shRNA.
Take ACACATACTACAAACATTGGGT: the sensor-assay potency score (higher = more potent) was -0.0412.
On the same count and under the same terms, in the case of TTCCATACTTAGTACATTCATA it was -0.904.
The same measure, in the same setting: in the case of TAGAATGAGATGTGACTTCAGG it was -0.186; in that of TAATTAGATGTGACTTCTGGGA, -0.376; in that of TTCTTTCTTGCATAGCTCCTGT, 0.0285.
Same read-out and setting: in the case of TTATAATTTAGTAAGTCTGAAT it was -1.16.
As to TATAATTAGATGTGACTTCTGG, the sensor-assay potency score (higher = more potent) came out at 0.548.
The same measure, in the same setting: in the case of TTTCACATTGACTATCTCCATA it was -0.895; in that of TAAGTCTGAATTAGACTTCAAG, -0.977.
The same measure, in the same setting: in the case of TTGGACACTCAAAACACTCATA it was -0.509; in that of ATACTTAGTACATTCATAGGGT, 0.067.
The same measure, in the same setting: in the case of TTGCTTATGACTGAGAACTTTT it was -0.853.

The target in a further assay is ZNF653. Described as above. To be noted: shRNA.
With TGAAGTTGTACTGCACCTCCGC, the sensor-assay potency score (higher = more potent) is -0.192.
Still for that read-out and setting: in the case of TTGGCGTCGCTCCAGCCGCTGC it was -1.56.
The same measure, in the same setting: in the case of TGACATGTCGCTGCCGTCCAGC it was -1.21.
